Source: PubChem BioAssay (several laboratories)
IEC-6 tox = IEC-6 cytotoxicity, counter-screen for KLF5 inhibitors; luminescence viability; inhibition, % at 5 µM; 290,000 tested, 0.78% active; AID 1825; in the data active = inhibition above about 22%;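 note: 0% = plate median of test compound wells and 100% = cytotoxic reference compound wells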
aSyn 5UTR inh = MLPCN primary screen, SNCA 5' untranslated region | alpha-synuclein 5'UTR reporter, inhibitor activity | inhibition, % (tested at 7.5 µM) | 300,000 tested, 0.82% active; in the data active = inhibition above about 60%;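 note: H4 neuroglioblastoma cells stably carrying SNCA 5'UTR luciferase fusion; 0% = DMSO wells and 100% = positive control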
BaF3 parental = reduces parental Ba/F3 cell viability, JAK2V617F counter-screen. CellTiter-Glo ATP luminescence. inhibition, % at 5.6 µM. 220,000 tested, 1.1% active. AID 1486;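 active = inhibition above a per-campaign cutoff, the mean inhibition of all tested compounds plus 3 SD, cut at about 27% in these data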;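 note: 0% = DMSO wells and 100% = JAK Inhibitor I control wells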
APP transl inh = APP translation inhibition. 190,000 tested, 0.82% active. inhibition, % at 2 µM. AID 1285. SH-SY5Y APP 5'UTR-luciferase reporter, luminescence;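 active = inhibition above a set limit, derived from the sample mean plus 3 SD, cut at about 45% in these data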
KLF5 inh = suppresses KLF5 promoter-driven expression | DLD-1 KLF5 promoter-luciferase reporter, luminescence | inhibition, % at 5 µM | 290,000 tested, 0.23% active | AID 1700;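 active = inhibition above a per-plate limit of that plate's mean compound inhibition plus 3 SD, cut at about 60% in these data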;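 note: 0% = DMSO wells and 100% = LY294002 at 200 µM; higher means less KLF5 promoter-driven luciferase light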
Ba/F3 V617F tox = lowers viability of Ba/F3 cells expressing EpoR and JAK2V617F | ATP luminescence | inhibition, % at 5.6 µM | 220,000 tested, 1.1% active | AID 1446;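 active = inhibition above the campaign mean plus 3 SD over all tested compounds, cut at about 24% in these data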;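 note: cytokine-independent growth of Ba/F3 cells driven by EpoR plus mutant JAK2; 0% = DMSO-treated cells and 100% = JAK inhibitor I control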
* marks the source's active call; other numbers are inactive results; . = no result shown. This is a sample that favours compounds with a hit; in the whole collection about 2.2% have one here.

SMILES	IEC-6 tox	aSyn 5UTR inh	BaF3 parental	APP transl inh	KLF5 inh	Ba/F3 V617F tox
Cc1cc(-n2c(C)cc(C(=O)COc3ccccc3[N+](=O)[O-])c2C)no1	-2.4	-67.5	7.3	-25.0	-29.8	1.7
COc1ccc(CCNS(=O)(=O)c2ccc(Br)cc2)cc1OC	2.8	3.1	.	.	-8.2	.
N/C(=N\OC(=O)c1cccc(Br)c1)c1ccccn1	11.1	71.8*	.	.	-74.0	.
Nc1nonc1C(=O)NCCNCc1cc(Br)ccc1OCc1ccccc1F	12.1	-17.8	50.8*	-3.5	-21.9	23.8*
CC1=CC(=C2C(=O)c3ccccc3C2=O)C=C(C)N1C	-0.9	-132.1	8.8	-48.3	-124.5	2.9
CCOc1ccc(/C=C(/NC(=O)c2ccc(Cl)cc2)C(=O)O)cc1OCC	3.8	-86.2	-0.8	.	9.7	-4.2
CCCCCc1ccc(OCCCC[n+]2ccccc2)c(CCCCC)c1	7.5	7.6	81.3*	-6.1	9.1	100.3*
CCOC(=O)c1cc2c(ccn2-c2ccc(F)cc2)n1CC(=O)NC(C)(C)C	8.8	-6.3	90.4*	-3.1	10.7	4.6
O=C(CCCN1C(=O)/C(=C/c2ccccc2Cl)SC1=S)NNC(=O)c1ccc(Cl)cc1	-3.7	64.7*	-4.7	.	10.5	-1.9
Cn1c(SCC(=O)NNC(=O)c2ccccc2)nnc1C1CC1	6.0	3.5	.	.	-22.3	.
CC1CCN(c2ccccc2NC(=O)c2ccc([N+](=O)[O-])o2)CC1	4.6	-10.0	.	.	-6.3	.
Cc1ccc2nc3sc(C(=O)N4CCOCC4)c(N)c3cc2c1	-4.8	99.7*	4.2	-192.4	-32.3	-2.1
CCN(C(=O)c1ccc(C(C)(C)C)cc1)c1nnc(Cn2nnc3ccccc32)s1	8.8	-22.8	54.6*	13.2	-27.6	27.3*
Cn1cc([N+](=O)[O-])c(C(=O)Nc2ccc(C(=O)N3CCCCC3)cc2)n1	-0.1	-5.0	13.7	20.9	-7.6	5.6
COc1ccc(C(=O)/C(C#N)=N/Nc2ccc([N+](=O)[O-])cc2)cc1	17.7	102.1*	7.1	91.9*	3.8	0.2
Cn1c(=N)n(CC(=O)c2ccc(Br)cc2)c2ccccc21	.	36.3	.	.	.	.
COc1ccc(N2CC(C(=O)Nc3ncccc3C)CC2=O)cc1 (centres undefined)	-5.9	31.4	101.2*	-10.8	-4.2	-2.7
Cc1oc2c(c1C(=O)O)C(=O)c1ccccc1C2=O	-13.8	-62.0	18.7	-12.4	-10.9	5.5
O=C(Nc1nc2cc3c(cc2s1)OCO3)c1ccco1	-2.4	79.8*	-6.1	.	-28.0	4.6
C=C(C)COc1ccc(-c2[nH]ncc2-c2ccc(Br)cc2)c(O)c1	4.9	91.4*	4.0	79.3*	22.8	10.5
O=C(Nc1nc2ccccc2[nH]1)c1cccc(F)c1	17.5	-61.6	.	.	-70.6	.
CC1(C)CC(N2CCCC2)=CC(=[N+]2CCCCCC2)C1	29.5*	-2.0	71.5*	2.3	1.2	99.2*
O=C(N/N=C/c1ccccc1)c1n[nH]c2c1CCCC2	6.5	-87.5	2.1	-105.3	-81.1	1.4
C=CC(=O)N=c1sc2ccccc2n1-c1ccccc1	13.4	69.7*	2.2	39.4	-13.9	3.4
Cn1c(-c2ccc3ccccc3n2)[n+](C)c2ccccc21	3.5	-64.9	63.3*	.	7.9	89.0*
SMILES	IEC-6 tox	aSyn 5UTR inh	BaF3 parental	APP transl inh	KLF5 inh	Ba/F3 V617F tox
CCc1ccc(NC(=O)CCS(=O)(=O)c2ccc3c(c2)CCN3C(C)=O)cc1	7.2	2.7	.	.	-5.4	.
CC[n+]1c(C)cc(C)n1-c1ccccc1	4.8	-5.4	64.6*	5.2	-20.6	63.3*
CCN(CC(=O)NCc1ccncc1)S(=O)(=O)c1ccccc1	-2.7	5.6	.	.	-10.6	.
O=C(CNc1ccccc1)N/N=C/c1ccc([N+](=O)[O-])cc1	0.0	-14.5	7.9	6.7	18.5	2.3
Cc1c(Cl)cccc1NC(=O)C1=COCCO1	.	-41.9	.	.	.	.
O=C(C1CCC(=O)N(C2CC2)C1)N(CCO)Cc1ccccc1 (centres undefined)	-2.5	5.8	.	.	-6.2	.
O=C(O)c1cccc(-c2ccc(/C=N/NC(=O)c3cccnc3)o2)c1	-6.8	-27.4	28.4*	-5.0	-46.7	0.0
O=C(COc1ccc(Br)cc1)N1CCN(S(=O)(=O)/C=C/c2ccccc2)CC1	-3.1	36.8	8.8	68.7*	-28.6	2.1
CCOC(=O)c1cc2c(ccn2C)n1CC(=O)N(Cc1ccccc1)c1ccc(F)cc1	-7.7	28.7	8.9	-0.3	4.9	-0.4
COc1cc(OC)cc(-c2cc3nc(C)c(CCC(=O)NCc4ccccc4)c(C)n3n2)c1	-0.6	75.0*	1.1	.	27.1	3.6
CC(C)OCCCNC(=O)CCCC(=O)Nc1ccc(OCCc2ccccc2)cc1	3.1	6.6	.	.	-12.9	.
Cc1cc(N(C(=O)c2ccco2)C(C(=O)NC2CCCCC2)c2ccccc2)ccc1-n1cnnn1 (centres undefined)	-5.5	-6.1	51.3*	-9.2	1.4	-3.1
CC1(C(=O)N/N=C/c2ccccc2)CC1(Cl)Cl (centres undefined)	2.8	-19.6	.	.	-14.7	.
Cc1ccc(/C=C2\SC(=S)N(CCCC(=O)NNC(=O)c3ccccc3O)C2=O)cc1	-4.9	106.6*	-2.0	.	28.8	1.0
C=C1/C(=C\C=C2/CCC[C@]3(C)[C@@H]([C@H](C)CCCC(C)(C)O)CC[C@@H]23)C[C@@H](O)C[C@@H]1O	1.7	-0.1	2.8	.	-34.8	44.9*
Cc1nc2ccc(NC(=O)c3ccc([N+](=O)[O-])cc3)cc2[nH]1	-1.1	-106.0	.	.	-39.4	.
Nc1nc(NCC(=O)O)nc(NC2CCCCC2)c1[N+](=O)[O-]	0.3	21.4	.	.	-10.6	.
Cc1ccc2[nH]c(=O)c(C3C(C#N)=C(N)Oc4c3ccc3cccnc43)cc2c1 (centres undefined)	3.2	75.3*	1.6	33.7	3.8	-3.0
CC1(c2ccccc2Cl)NC(=O)N(CC(=O)NCc2ccc3c(c2)OCO3)C1=O (centres undefined)	-4.3	-9.4	.	.	-7.2	.
CC(C)N(CCNC(=O)C1CCCN(c2ncnc3c2nc2n3CCCCC2)C1)Cc1ccccc1 (centres undefined)	-3.1	-8.4	.	.	-11.8	.
C[n+]1c2n(c3ccccc31)N=C(c1ccc(Br)cc1)CS2	1.2	-22.5	71.0*	-15.7	6.2	66.0*
Cc1cc(C(=O)CSc2nc(N)cc(=O)[nH]2)c(C)n1-c1ccc(OC(F)F)cc1	-1.6	9.8	51.8*	5.4	-13.2	39.7*
COc1ccc(N2CC(C(=O)N/N=C/c3ccc(C)cc3)CC2=O)cc1 (centres undefined)	15.7	-23.3	5.1	82.7*	21.3	7.3
CC(=O)N(Cc1cccnc1)Cc1cc2ccc(C)cc2[nH]c1=O	2.4	3.8	95.4*	9.7	-13.8	-2.6
